# In PubChem BioAssay (NCATS):
# Values joined by “and” are separate entries in the source; they are usually repeats but may differ in a detail not shown here. Identical values can stand only once. Records with an inconclusive call do not appear. Entries that show only a call come without a potency. Where a structure was tested more than once in an assay, its records may differ in their call. Active and inactive are the calls of the source. The call rests on the fitted dose curve; in most records, active means well fitted inhibition curve with a large enough effect in the repeat runs; inconclusive means weak or mixed curves; inactive means no such curve, though single readings can be large or run the other way.
# Target: Cytochrome P450 2C9 (Homo sapiens) (UniProt P11712)
# Test: Cytochrome P450 family 2 subfamily C member 9 (CYP2C9) small molecule antagonists: luciferase biochemical (cell-free) qHTS assay (AID 1645842); further: nearly all actives have a fitted effect of over 55% in size
# Conditions: P450-Glo CYP2C9 enzyme assay, luciferin luminescence; series mostly up to 57.4 µM
# Experimental: National Center for Advancing Translational Sciences [NCATS] Assay Overview: Cytochrome P450 (CYP) enzymes are membrane-bound hemeproteins that play a key role in metabolism of drugs and xenobiotics. Assaying the effect of chemicals on CYP isozymes is useful to minimize the adverse drug reactions and toxicities in drug development process. Chemical compounds were tested for their effect on CYP enzyme activities by using P450-Glo (TM) screening systems (Promega Corporation, Madison, WI). These systems provide a luminescent method containing proluciferin substrates and are converted to luciferin products by CYP isozymes. The luciferin products formed are detected with a luciferin detection reagent, and the amount of light produced is proportional to CYP activity. P450-Glo (TM) CYP2C9 screening system (Catalog. No. V9790) was used to detect the compounds that interfere in CYP2C9 activity.
# Assay Protocol Summary: Two ul of enzyme-substrate mix supplemented with 0.4% Bovine Serum Albumin was dispensed into medium binding white/solid 1536-well plates (Greiner Bio-One North America Inc., Monroe, NC) using a Flying Reagent Dispenser (FRD, Aurora Discovery, San Diego, CA). […] The assay plates were incubated at room temperature for 10 min. Then 2 ul of NADPH regeneration solution was added to each well of the assay plates using an FRD and incubated at 37C for 1 h. The reaction was stopped by adding 4 ul of detection reagent using an FRD and after 20 min incubation at room temperature, the luminescence signal was measured using a ViewLux plate reader (Perkin Elmer, Shelton, CT). Data were expressed as relative luminescence units.
# Potency means the concentration at half of the fitted maximal effect.
# Sequence of Cytochrome P450 2C9 (Homo sapiens) (P11712 whole entry, looked up): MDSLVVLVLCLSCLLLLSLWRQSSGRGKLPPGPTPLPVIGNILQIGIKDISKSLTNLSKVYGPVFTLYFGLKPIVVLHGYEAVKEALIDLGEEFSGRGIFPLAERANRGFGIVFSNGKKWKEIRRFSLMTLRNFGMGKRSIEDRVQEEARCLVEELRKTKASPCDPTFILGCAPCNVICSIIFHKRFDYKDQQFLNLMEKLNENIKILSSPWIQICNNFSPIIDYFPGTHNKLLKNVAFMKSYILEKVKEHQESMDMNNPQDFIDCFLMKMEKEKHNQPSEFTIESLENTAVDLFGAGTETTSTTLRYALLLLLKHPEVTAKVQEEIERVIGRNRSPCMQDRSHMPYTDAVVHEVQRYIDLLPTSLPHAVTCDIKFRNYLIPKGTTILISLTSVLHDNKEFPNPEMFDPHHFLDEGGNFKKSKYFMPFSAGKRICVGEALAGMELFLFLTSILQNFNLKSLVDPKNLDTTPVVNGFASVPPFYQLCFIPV
row,Structure (SMILES),Potency
1,CC(C)OC(=O)c1cc(C(=O)OC(C)C)cc([N+](=O)[O-])c1,0.748 µM (active)
2,CN(C)CCn1nnnc1SCC1=C(C(=O)O)N2C(=O)[C@@H](NC(=O)Cc3csc(N)n3)[C@H]2SC1,inactive
3,O=C(CS)Nc1ccccc1,4.9 µM (active)
4,COc1cc2c3cc1Oc1cc(ccc1O)C[C@@H]1c4c(cc(OC)c(O)c4Oc4ccc(cc4)C[C@@H]3N(C)CC2)CC[N+]1(C)C,inactive
5,CN1CCN(c2cc3c(nn2)Oc2ccccc2N3C)CC1,inactive
6,CC(C(=O)O)c1ccc(C(=O)c2ccccc2)s1 (stereo not given),15.5 µM (active)
7,COc1cccc2c1C(=O)c1c(O)c3c(c(O)c1C2=O)C[C@@](O)(C(=O)CO)C[C@@H]3O[C@H]1C[C@H](N)[C@H](O[C@@H]2CCCCO2)[C@H](C)O1,12.3 µM (active)
8,C=CCN1C(=O)C(CC(C)C)NC1=S (stereo not given),23.9 µM (active)
9,CC(C)(C)c1nnc(NS(=O)(=O)c2ccc(N)cc2)s1,inactive
10,O=C(O)c1cc(O)c(O)c(O)c1,inactive
11,O=C(O)[C@H](CC(=O)N1C[C@H]2CCCC[C@H]2C1)Cc1ccccc1,inactive
12,NS(=O)(=O)c1ccc(-n2nc(C(F)(F)F)cc2-c2ccc(Cl)cc2)cc1,10.7 µM (active)
13,CC(N)C(=O)OC(C)(C)Cc1ccc(Cl)cc1 (stereo not given),12.3 µM (active)
14,COC(=O)C1=C(C)NC(C)=C(C(=O)OC)C1c1cccc(NC(=O)NCCCN2CCC(c3cccc(OC)c3)CC2)c1,1.69 µM (active)
15,c1ccc2sc(SSc3nc4ccccc4s3)nc2c1,9.52 µM (active)
16,Nc1ccc([N+](=O)[O-])cc1O,39.9 µM (active)
17,O=C(Nc1ccc2c(c1)CCN(Cc1ncn[nH]1)C2)c1ccccc1-c1ccc(C(F)(F)F)cc1,10.7 µM (active)
18,COC(=O)c1nc(Cl)c(Cl)nc1N,inactive
19,CCCCCCCC/C=C/C(=O)O,inactive
20,O=[N+]([O-])c1ccc(CNc2nc(NCc3cccc(C(F)(F)F)c3)nc3nc[nH]c23)cc1,1.07 µM (active)

row,Structure (SMILES),Potency
1,O=C(O)Cc1ccc(-c2ccccc2)cc1,inactive
2,COc1ccc(-c2cc(=S)ss2)cc1,11 µM (active)
3,O=C(O)/C=C\C(=O)O,inactive
4,Nc1c(CC(=O)O)cccc1C(=O)c1ccc(Br)cc1,inactive
5,S=c1[nH]c2ccccc2s1,15.9 µM (active)
6,NC(=O)C(c1ccccc1)(c1ccccc1)[C@@H]1CCN(CCc2ccc3c(c2)CCO3)C1,inactive
7,Nc1ccc(O)c(C(=O)O)c1,inactive
8,C/C(=N\O)c1ccc(OCC(=O)N2CCCCC2)cc1,inactive
9,Cc1ccc(C(=O)c2ccc(CC(=O)O)n2C)cc1,inactive and 15.1 µM (active)
10,CCOC(=O)c1ccccc1O,inactive
11,CCC1C(=O)OCC1Cc1cncn1C (stereo not given),inactive
12,c1ccc(CCNc2nc(-c3ccccc3)cs2)cc1,5.49 µM (active)
13,N=C1N=C(N)c2cc3ccccc3cc21,inactive
14,N=C(N)N,inactive
15,COC(=O)Nc1nc2ccc(C(=O)C3CC3)cc2[nH]1,inactive
16,C=CCCCCCCCCC(=O)O,inactive
17,O=Cc1ccc(O)c(O)c1O,inactive
18,c1ccc2sc(SN3CCOCC3)nc2c1,10.7 µM (active) and 15.5 µM (active)
19,Cc1ccc(O)c(-n2nc3ccccc3n2)c1,4.36 µM (active)
20,O=C(CCN1CCN(CCO)CC1)N1c2ccccc2Sc2ccc(C(F)(F)F)cc21,inactive
